Eight compounds from PubChem BioAssay (NCI) can be followed below.

Compounds without any hit were thinned out: in the full panel of roughly 83,000, 20% have a hit.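 Cells were grown in 96-well plates and exposed to the test compound at a single concentration for 48 hours; results are reported as percent growth, with values below 10 considered active.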 Values without a mark were called inactive. Active and inactive are the calls of the source.

Some test systems named below: NCI-H23 lung; NCI-H226 lung; NCI-H322M lung; HOP-62 NSCLC; NCI-H460 lung; HOP-92 NSCLC; NCI-H522 lung; A549/ATCC NSCLC; 786-0 renal; COLO 205 colon; DU-145 prostate; K-562 leukemia; MALME-3M melanoma; MDA-MB-231 breast; RXF 393 renal; SF-268 CNS; SF-295 CNS; SF-539 CNS; UACC-257 melanoma; M14 melanoma.
Experiment in all cases: NCI-60 one-dose screen, 48 h (100 = growth as untreated, 0 = no growth, -100 = all killed)
Holding throughout (settings): 10 µM unless noted

For the compound `c1ccc2c(c1)Oc1cccnc1-n1nccc1-2`, the growth in the assay on NCI-H23 lung is 97.8%; with NCI-H226 lung, 77.3%; in the assay with NCI-H322M lung it was 102%; in the assay on HOP-62 NSCLC, 104%; in the assay on NCI-H460 lung, 103%; in the assay with HOP-92 NSCLC, 90%. In addition, the growth with NCI-H522 lung was 99.7%; with A549/ATCC NSCLC it was 99.6%; with 786-0 renal, 103%; in the assay with COLO 205 colon, 119%; in the assay with DU-145 prostate it was 110%; in the assay with K-562 leukemia it was 104%. The growth in the assay on MALME-3M melanoma was 103%; in the assay on MDA-MB-231 breast, 93.5%; in the assay on RXF 393 renal, 107%; in the assay with SF-268 CNS, 102%; in the assay on SF-295 CNS, 108%; with SF-539 CNS it was 106%. The growth is 102% with UACC-257 melanoma and 101% with M14 melanoma.

In the case of `CCOC(=O)C1CSC(C)(C(=O)OCC)N1` (stereo not given), the growth with NCI-H23 lung is 99.5%; in the assay with NCI-H226 lung, 95.5%; with NCI-H322M lung, 104%; in the assay with HOP-62 NSCLC, 90.6%; in the assay with NCI-H460 lung, 106%; with HOP-92 NSCLC, 84.7%. In addition, the growth in the assay on NCI-H522 lung is 76.7%; in the assay on A549/ATCC NSCLC it was 98.9%; with 786-0 renal, 90.8%; in the assay on COLO 205 colon it was 105%; with DU-145 prostate, 108%; in the assay with K-562 leukemia, 103%. Besides, the growth in the assay on MALME-3M melanoma is 98.4%; in the assay on MDA-MB-231 breast it was 107%; in the assay on RXF 393 renal, 115%; with SF-268 CNS it was 106%; in the assay with SF-295 CNS, 106%; in the assay with SF-539 CNS, 104%. In addition, the growth in the assay with UACC-257 melanoma is 111%; in the assay on M14 melanoma, 98.7%.

For the compound `O=C(Nc1ccc(-n2ccc3c(NC(=O)c4ccccc4)nccc32)cc1)c1cccc(C(F)(F)F)c1`, the growth was 50% with NCI-H23 lung; 63.9% in the assay with NCI-H226 lung; 48.8% with NCI-H322M lung; 46.2% with HOP-62 NSCLC; 2.21% (active) in the assay with NCI-H460 lung; 47.4% with HOP-92 NSCLC. The growth in the assay with NCI-H522 lung was 12.2%; in the assay on A549/ATCC NSCLC, 13%; in the assay on 786-0 renal, 18.3%; in the assay on COLO 205 colon, 35.8%; with DU-145 prostate, 45.2%; in the assay with K-562 leukemia, 15.3%. The growth in the assay with MALME-3M melanoma was 44.3%; in the assay on MDA-MB-231 breast, 51.4%; with RXF 393 renal, -8.11% (active); in the assay with SF-268 CNS, 26.9%; in the assay on SF-295 CNS, 11.3%; in the assay on SF-539 CNS, 16.8%. The values for the growth in the assay on UACC-257 melanoma and with M14 melanoma were 44.4% and 27.6%, respectively.

`NN=C(c1ccc(Cl)cc1)c1ccc(Cl)cc1`: the growth in the assay on NCI-H23 lung was 94.3%; in the assay with NCI-H226 lung it was 108%; in the assay with NCI-H322M lung, 123%; in the assay with HOP-62 NSCLC, 108%; in the assay with NCI-H460 lung it was 111%; in the assay with HOP-92 NSCLC, 97%. The growth with NCI-H522 lung is 106%; in the assay with A549/ATCC NSCLC, 82.2%; in the assay on 786-0 renal, 104%; in the assay on COLO 205 colon, 110%; in the assay with DU-145 prostate, 116%; in the assay with K-562 leukemia, 105%. The growth in the assay on MALME-3M melanoma was 121%; with MDA-MB-231 breast, 106%; in the assay on RXF 393 renal, 109%; in the assay on SF-268 CNS it was 96.6%; with SF-295 CNS, 91.1%; with SF-539 CNS it was 104%. For the same compound, the figures for the growth in the assay with UACC-257 melanoma and in the assay with M14 melanoma were 94.5% and 106%, respectively.

`N#Cc1c(N)nc(Cl)c(C#N)c1C(=O)c1ccccc1`: the growth is 67% with NCI-H23 lung; 87.9% in the assay with NCI-H226 lung; 96.5% in the assay on NCI-H322M lung; 69.4% in the assay on HOP-62 NSCLC; 61.5% in the assay with NCI-H460 lung; 74.2% in the assay on HOP-92 NSCLC. Moreover, the growth in the assay with NCI-H522 lung was 39.1%; with A549/ATCC NSCLC, 70.9%; in the assay with 786-0 renal, 37.8%; in the assay on COLO 205 colon, 61.6%; in the assay on DU-145 prostate it was 52.1%; in the assay on K-562 leukemia it was 5.81% (active). The growth in the assay on MALME-3M melanoma was 42.3%; in the assay with MDA-MB-231 breast, 26.3%; in the assay with RXF 393 renal, -2.56% (active); with SF-268 CNS, 38.6%; in the assay with SF-295 CNS, 56.1%; in the assay on SF-539 CNS, 15.2%. For the same compound, the values for the growth with UACC-257 melanoma and in the assay with M14 melanoma were 69.4% and 35%, respectively.

Regarding `C=CC(=O)Nc1cccc(Nc2nc(Nc3ccc(OCCOC(F)F)cc3)ncc2F)c1`, the growth with NCI-H23 lung was 75.2%; in the assay with NCI-H226 lung, 22.5%; in the assay with NCI-H322M lung, 10.3%; in the assay with HOP-62 NSCLC it was 29.1%; in the assay on NCI-H460 lung, 37.4%; in the assay with HOP-92 NSCLC, -0.338% (active). Besides, the growth in the assay on NCI-H522 lung was -7.77% (active); in the assay on A549/ATCC NSCLC, 30.9%; with 786-0 renal, 20%; with COLO 205 colon, 63.5%; in the assay with DU-145 prostate, 34.7%; with K-562 leukemia, 19.9%. For the same compound, the growth in the assay on MALME-3M melanoma was 46.3%; in the assay on MDA-MB-231 breast, 66.3%; in the assay with RXF 393 renal it was 9.55% (active); in the assay on SF-268 CNS, 40.5%; in the assay with SF-295 CNS, 52.5%; in the assay with SF-539 CNS, 31.4%. Also, the growth with UACC-257 melanoma is 52.7%; in the assay on M14 melanoma, 29%.

As to `COc1ccc(Cl)cc1NC(=O)c1cc2c(n1C)-c1nc(NC(=O)C(C)(C)C)sc1CC2`, the growth in the assay on NCI-H23 lung was 87.8%; in the assay on NCI-H226 lung, 89.6%; in the assay on NCI-H322M lung, 91.3%; with HOP-62 NSCLC, 76.4%; in the assay with NCI-H460 lung, 98.1%; in the assay on HOP-92 NSCLC, 67.9%. Moreover, the growth is 69% with NCI-H522 lung; 77.2% in the assay with A549/ATCC NSCLC; 94.7% in the assay with 786-0 renal; 97.7% in the assay on COLO 205 colon; 98.6% with DU-145 prostate; 92.2% with K-562 leukemia. The growth is 106% in the assay on MALME-3M melanoma; 91.9% with MDA-MB-231 breast; 97.5% with RXF 393 renal; 95.5% in the assay with SF-268 CNS; 87.8% in the assay with SF-295 CNS; 98.9% with SF-539 CNS. Moreover, the growth in the assay with UACC-257 melanoma is 90.9%; in the assay with M14 melanoma, 88.2%.

Turning to `O=[N+]([O-])c1cccc(C(c2ccccc2)c2ccccc2)c1`, the growth in the assay on NCI-H23 lung was 87.5%; in the assay on NCI-H226 lung it was 76.9%; in the assay with NCI-H322M lung it was 90.6%; with HOP-62 NSCLC it was 88.7%; in the assay with NCI-H460 lung it was 87.5%; in the assay on HOP-92 NSCLC it was 63.9%. Also, the growth in the assay with NCI-H522 lung is 79.1%; in the assay with A549/ATCC NSCLC, 87.7%; in the assay on 786-0 renal, 97.3%; with COLO 205 colon, 95.2%; in the assay on DU-145 prostate, 110%; with K-562 leukemia, 73.7%. The growth in the assay on MALME-3M melanoma is 97%; in the assay on MDA-MB-231 breast it was 83.1%; in the assay with RXF 393 renal, 102%; in the assay on SF-268 CNS it was 99.8%; with SF-295 CNS, 76.7%; in the assay with SF-539 CNS, 101%. Further, the figures for the growth with UACC-257 melanoma and in the assay with M14 melanoma were 102% and 97%, respectively.
